{
  "source": "PubChem BioAssay (NCATS)",
  "note": "Inconclusive results are not listed. Calls of active or inactive are those of the source. The call rests on the fitted dose curve; in most records, active means well fitted cell-killing curve with a large enough effect; inconclusive means small, poorly fitted or top-dose-only effect, or effect the other way; inactive means no such curve, though single readings can be large or run the other way. Potency means the concentration at half of the fitted maximal effect.",
  "data": [
    {"test": "Quantitative High-Throughput drug screen in 47 multiple myeloma cell lines against the NCATS MIPE library collection: Delta47_JCRB cell viability assay (AID 1918925; further: nearly all actives have a fitted effect of over 45% in size)", "conditions": "Delta47 myeloma viability, CellTiter-Glo ATP, 48 h; series mostly up to 45.8 µM; viability (% of DMSO): at the top concentration", "from_the_text": "PI: Beverly A. Mock Ph.D.\nLaboratory of Cancer Biology and Genetics,\nCenter for Cancer Research, National Cancer Institute,\nNational Institute of Health, Bethesda, Maryland\nDrug resistance and disease progression are common in multiple myeloma (MM) patients, underscoring the need for new therapeutic combinations. […] We hypothesized that effective combinations would reduce MYC expression and enhance p16 activity. […] These preclinical data identify potentially useful drug combinations for evaluation in drug-resistant MM and reveal potential mechanisms of combined drug sensitivity.\nDescribed herein is the primary MIPE qHTS used to cherrypick compounds. Validated compounds were then further tested for potential synergistic activiy.\n[1] Peat TJ, Gaikwad SM, Dubois W, Gyabaah-Kessie N, Zhang S, Gorjifard S, Phyo Z, Andres M, Hughitt VK, Simpson RM, Miller MA, Girvin AT, Taylor A, Williams D, D'Antonio N, Zhang Y, Rajagopalan A, Flietner E, Wilson K, Zhang X, Shinn P, Klumpp-Thomas C, McKnight C, Itkin Z, Chen L, Kazandijian D, Zhang J, Michalowski AM, Simmons JK, Keats J, Thomas CJ, Mock BA. Drug combinations identified by high-throughput screening promote cell cycle transition and upregulate Smad pathways in myeloma. Cancer Lett. 2023 Aug 1;568:216284. doi: 10.1016/j.canlet.2023.216284. Epub 2023 Jun 24. PMID: 37356470; PMCID: PMC10408729.\nSEQUENCE No. (e.g., 1, 2, 3, etc.); […] (e.g., Cells, Incubation, Reagent, etc.); VALUE and DESCRIPTION.\n1; Cells; 5 uL; white, solid bottom 1536-well Greiner assay plate.\n2; Compounds; 23 nL; Kalypsis pin tool (Wako USA) equipped with a 1536-well pin head to transfer to the assay plates.\n3; Incubation; 48 hours; 37C incubation.\n4; Reagent;5uL; CellTiter Glo (Promega).\n5; Detector; 425V; Luminescence; Viewlux PerkinElmer.\nNOTES (numbers refer to Sequence numbers above)\n1. The cell-based screening methods employed in this study were like those previously published. Briefly, the corresponding myeloma cell lines were screened in 1,536-well plates with 500 cells, 5-uL per well for inhibition of cell viability (assessed by measuring ATP levels with CellTiterGlo).\n2. NCATS MIPE 4.0 library of approved and investigational drugs were added using the Kalypsis pin tool. Wells treated with DMSO only for 100% viability and media only wells for 0% viability were used as controls.\n3. The assay plates were covered and incubated for 48 hours in a 37C, 5% CO2 incubator with controlled humidity.\n4. After 48 hours, CellTilter-GloTM luminescent substrate mix (Promega) reagent was added to the assay plate and plates we incubated for 5 min at room temperature.\n5. Signal was measured as median relative luminescence units on a ViewLux (PerkinElmer) multiplate reader.\n[1] Heske CM, Davis MI, Baumgart JT, Wilson K, Gormally MV, Chen L, Zhang X, Ceribelli M, Duveau DY, Guha R, Ferrer M, Arnaldez FI, Ji J, Tran HL, Zhang Y, Mendoza A, Helman LJ, Thomas CJ. Matrix Screen Identifies Synergistic Combination of PARP Inhibitors and Nicotinamide Phosphoribosyltransferase (NAMPT) Inhibitors in Ewing Sarcoma. Clin Cancer Res. 2017 Dec 1;23(23):7301-7311. doi: 10.1158/1078-0432.CCR-17-1121. Epub 2017 Sep 12. PMID: 28899971; PMCID: PMC6636827.", "values": [
      {"smiles": "O=C1Cc2cc(CCN3CCN(c4nsc5ccccc45)CC3)c(Cl)cc2N1", "Potency": "23.5 µM (active)"},
      {"smiles": "NS(=O)(=O)c1cc2c(cc1Cl)NCNS2(=O)=O", "viability (% of DMSO)": "99% (inactive)"},
      {"smiles": "CN(C)CCCN1c2ccccc2CCc2ccc(Cl)cc21", "Potency": "1.18 µM (active)"},
      {"smiles": "CN(C)c1nc(N(C)C)nc(N(C)C)n1", "viability (% of DMSO)": "88.1% (inactive)"},
      {"smiles": "CC1COc2c(N3CCN(C)CC3)c(F)cc3c(=O)c(C(=O)O)cn1c23", "note": "(stereo not given)", "viability (% of DMSO)": "127% (inactive)"},
      {"smiles": "O=c1c(-c2ccc(O)cc2)coc2cc(O)cc(O)c12", "viability (% of DMSO)": "98.8% (inactive)"},
      {"smiles": "Cn1cnc2c1c(=O)[nH]c(=O)n2C", "Potency": "14.8 µM (active)"},
      {"smiles": "N[C@@H](Cc1c[nH]c2ccc(O)cc12)C(=O)O", "viability (% of DMSO)": "108% (inactive)"},
      {"smiles": "CN1CCC(=C2c3ccccc3CC(=O)c3sccc32)CC1", "Potency": "8.33 µM (active)"},
      {"smiles": "Nc1nc2c(ncn2COC(CO)CO)c(=O)[nH]1", "Potency": "18.7 µM (active)"},
      {"smiles": "CCc1cccc2c3c([nH]c12)C(CC)(CC(=O)O)OCC3", "note": "(stereo not given)", "viability (% of DMSO)": "123% (inactive)"},
      {"smiles": "CC(COc1ccccc1)N(CCCl)Cc1ccccc1", "note": "(stereo not given)", "viability (% of DMSO)": "96.6% (inactive)"},
      {"smiles": "Cc1ccc(-c2cc(C(F)(F)F)nn2-c2ccc(S(N)(=O)=O)cc2)cc1", "Potency": "16.6 µM (active)"},
      {"smiles": "CS(=O)(=O)Nc1ccc([N+](=O)[O-])cc1Oc1ccccc1", "viability (% of DMSO)": "131% (inactive)"},
      {"smiles": "Nc1ccn([C@H]2CC[C@@H](CO)O2)c(=O)n1", "viability (% of DMSO)": "75.4% (inactive)"},
      {"smiles": "Nc1nnc(-c2cccc(Cl)c2Cl)c(N)n1", "Potency": "23.5 µM (active)"},
      {"smiles": "O=C(Nc1ccc([N+](=O)[O-])cc1Cl)c1cc(Cl)ccc1O", "Potency": "1.32 µM (active)"},
      {"smiles": "CC(C)Cc1ccc(C(C)C(=O)O)cc1", "note": "(stereo not given)", "viability (% of DMSO)": "110% [at 23.2 µM] (inactive)"},
      {"smiles": "CN(CCOc1ccc(NS(C)(=O)=O)cc1)CCc1ccc(NS(C)(=O)=O)cc1", "viability (% of DMSO)": "121% (inactive)"},
      {"smiles": "NC(CO)C(=O)NNCc1ccc(O)c(O)c1O", "note": "(stereo not given)", "viability (% of DMSO)": "98.1% (inactive)"},
      {"smiles": "CN1CCN(CCCN2c3ccccc3Sc3ccc(Cl)cc32)CC1", "Potency": "18.7 µM (active)"},
      {"smiles": "CCC1(C)CC(=O)NC1=O", "note": "(stereo not given)", "viability (% of DMSO)": "126% (inactive)"},
      {"smiles": "O=C1c2c(O)ccc(O)c2C(=O)c2c(NCCNCCO)ccc(NCCNCCO)c21", "Potency": "0.132 µM (active)"},
      {"smiles": "NC(=O)OCC(COC(N)=O)c1ccccc1", "viability (% of DMSO)": "98.4% (inactive)"},
      {"smiles": "CN1C2CCC1CC(OC(=O)C(CO)c1ccccc1)C2", "note": "(stereo not given)", "viability (% of DMSO)": "122% (inactive)"},
      {"smiles": "Cc1cc(C(C)(C)C)c(O)c(C)c1CC1=NCCN1", "viability (% of DMSO)": "101% (inactive)"},
      {"smiles": "CCOC(=O)Nc1ccc(NCc2ccc(F)cc2)nc1N", "viability (% of DMSO)": "110% (inactive)"},
      {"smiles": "COc1cc2nc(N3CCN(C(=O)c4ccco4)CC3)nc(N)c2cc1OC", "Potency": "10.5 µM (active)"},
      {"smiles": "COc1nc(C)nc(Cl)c1NC1=NCCN1", "Potency": "11.8 µM (active)"},
      {"smiles": "CN1CCC(=C2c3ccccc3C=Cc3ccccc32)CC1", "Potency": "9.35 µM (active)"},
      {"smiles": "COc1ccccc1N1CCN(CC(O)COc2cccc3ccccc23)CC1", "note": "(stereo not given)", "viability (% of DMSO)": "84.9% (inactive)"},
      {"smiles": "Cc1cc(C(C)(C)C)cc(C)c1CC1=NCCN1", "viability (% of DMSO)": "91.8% (inactive)"},
      {"smiles": "OCCN(CCO)c1nc(N2CCCCC2)c2nc(N(CCO)CCO)nc(N3CCCCC3)c2n1", "Potency": "23.5 µM (active)"},
      {"smiles": "Cn1c(=O)c2[nH]cnc2n(C)c1=O", "viability (% of DMSO)": "115% (inactive)"},
      {"smiles": "CC(C(=O)O)c1cccc(C(=O)c2ccccc2)c1", "note": "(stereo not given)", "Potency": "20.9 µM (active)"},
      {"smiles": "CCOC(=O)c1ncn2c1CN(C)C(=O)c1cc(F)ccc1-2", "viability (% of DMSO)": "112% (inactive)"},
      {"smiles": "C[C@H]1c2cccc(O)c2C(O)=C2C(=O)[C@]3(O)C(O)=C(C(N)=O)C(=O)[C@@H](N(C)C)[C@@H]3[C@@H](O)[C@@H]21", "Potency": "23.5 µM (active)"},
      {"smiles": "CNCCCC12CCC(c3ccccc31)c1ccccc12", "Potency": "18.7 µM (active)"},
      {"smiles": "NC12CC3CC(CC(C3)C1)C2", "Potency": "16.6 µM (active)"},
      {"smiles": "O=C(c1ccc(OCCN2CCCCC2)cc1)c1c(-c2ccc(O)cc2)sc2cc(O)ccc12", "Potency": "23.5 µM (active)"}
    ]}
  ]
}
